From PubChem BioAssay (NCATS)
Results filed as inconclusive are left out. Where a call stands in place of a potency, no number is given. Activity calls are given as the source filed them. Calls follow the shape of the dose curve; as a rule, active = well fitted cell-killing curve with a large enough effect; inconclusive = small, poorly fitted or top-dose-only effect; inactive = flat fitted curve, though single readings scatter.

Experiment: Cell Viability - LYMP2-006 (AID 978); also: nearly all actives have a fitted effect of over 60% in size
Conditions: LYMP2-006 lymphoblastoid cell viability, qHTS; series mostly up to 92.2 µM
From the text: NIH Chemical Genomics Center [NCGC]
NIH Molecular Libraries Screening Centers Network [MLSCN]
National Institutes of Environmental Health Sciences [NIEHS]
National Toxicology Program [NTP]
We have developed a 1536-well cell-based assay for quantitative high throughput screening (qHTS) against a number of cell lines to determine in vitro cytotoxicity of small molecules. This particular assay uses a human lymphoblastoid cell line (LYMP2-006) purchased from Coriell Institute for Medical Research.
NCGC Assay Protocol Summary:
The CellTiter-Glo luminescent cell viability assay (Promega) is a homogeneous method to measure the number of viable cells in culture. The end point readout of this assay is based on quantitation of intracellular ATP, an indicator of metabolic activity, using the luciferase reaction. Luciferase catalyzes the oxidation of beetle Luciferin to oxyluciferin and light in the presence of ATP. The luminescent signal is proportional to amount of ATP present.
Using the CellTiter-Glo luminescent cell viability assay, the amount of cellular ATP was measured in the lymphoblastoid cell line with complete culture medium following compound treatment for 24 hours. The assay was performed in opaque white Kalypsys 1536-well plates. In the screen, tetraoctylammonium bromide was used as positive control. Library compounds were measured for their ability to cause acute toxicity in the cell line, as reflected by a decrease in intracellular ATP levels, in a concentration-dependent manner. […] AC50 values were determined from concentration-response data modeled with the standard Hill equation.
qHTS protocol for CellTiter Glo lymphoblastoid cellular assay
[Step] [Parameter] [Value] [Description]
1. Reagent; 5 uL; 2500 lymphoblastoid cells/well
2. Time; 5 hr; 37 C incubation
4. Controls; 23 nL; Tetraoctylammonium bromide 6.4pM to 92 uM
5. Time; 24 hr; 37 C incubation
6. Reagent; 5 uL; CellTiter Glo reagent
7. Time; 30 min; Room Temperature
8. Detection; Luminescence; Viewlux plate reader
Keywords: cell viability, cytotoxicity, lymphoblastoid cell line, luminescence, NTPHTS, NTPHTS_NCGC, NIEHS, DSSTox, MLSMR, MLSCN, NIH Roadmap, qHTS, NCGC
Potency is read from the fitted curve at half-maximal effect.

Row | Compound | Potency
1 | C#C[C@]1(O)CC[C@H]2[C@@H]3CCc4cc(O)ccc4[C@H]3CC[C@@]21C | inactive
2 | NCCO | inactive
3 | Nc1ccc([N+](=O)[O-])cc1O | inactive
4 | O=c1cc(-c2ccccc2)oc2ccccc12 | inactive
5 | O=C(O)c1cc(O)c(O)c(O)c1 | inactive
6 | Nc1ccc(O)c(C(=O)O)c1 | inactive
7 | CC1(C)S[C@@H]2[C@H](NC(=O)[C@H](N)c3ccccc3)C(=O)N2[C@H]1C(=O)O | inactive
8 | S=c1[nH]c2ccccc2s1 | inactive
9 | CC(C)NCC(O)COc1cccc2ccccc12 (configuration not stated) | inactive
10 | CN(C)c1ccc(N=NS(=O)(=O)O)cc1 | inactive
11 | COc1cc(CNC(=O)CCCC/C=C/C(C)C)ccc1O | inactive
12 | Nc1nc2ccc([N+](=O)[O-])cc2s1 | inactive
13 | Nc1ccc(O)c([N+](=O)[O-])c1 | inactive
14 | CN1CCC[C@H]1c1cccnc1 | inactive
15 | O=C(O)/C=C\C(=O)O | inactive
16 | CN(C)CCC(c1ccc(Cl)cc1)c1ccccn1 (configuration not stated) | inactive
17 | COc1cc(/C=C/C(=O)CC(=O)/C=C/c2ccc(O)c(OC)c2)ccc1O | 25.1 µM (active)
18 | N=C1N=C(N)c2cc3ccccc3cc21 | 50.1 µM (active)
19 | CCCOC(=O)c1ccc(O)cc1 | inactive
20 | CCCCCCCCCCCCCCCCCC(=O)O | inactive
21 | CN(C)c1ccc(C(=C2C=CC(=[N+](C)C)C=C2)c2ccccc2)cc1 | 0.501 µM (active)
22 | c1ccc2sc(SSc3nc4ccccc4s3)nc2c1 | inactive
